Inconclusive results are not listed. Active and inactive are the calls of the source. Unless noted, the limit is not given here; nearly all actives have AC50 up to about 30 µM.
Columns and labels:
[1] = viability loss in pontine glioma line – cell-based, SU-DIPG-XIII, MIPE4.0, CellTiter-Glo, qHTS, dose response (AID 1347061; cut-off not given, nearly all actives have AC50 up to about 37 µM;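 also: cells exposed to compound for 48 hours before readout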); settings: CellTiter-Glo ATP luminescence
[2] = growth inhibition of DIPG cells – cell-based, MIPE4.0 library, CellTiter-Glo luminescence, qHTS (AID 1347066); settings: SU-DIPG-VI viability, CellTiter-Glo ATP luminescence;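 also: cells exposed to compound for 48 hours before readout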
[3] = viability loss in pontine glioma line – cell-based, JHH-DIPG-1, MIPE4.0, CellTiter-Glo, qHTS, dose response (AID 1347062; cut-off not given, nearly all actives have AC50 up to about 27 µM;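 as to AC50: cells exposed to compound for two days before readout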); settings: JHH-DIPG-1 viability, CellTiter-Glo ATP luminescence
[4] = viability loss in pontine glioma line – cell-based, SU-DIPG-IV, MIPE4.0, CellTiter-Glo, qHTS, dose response (AID 1347063); settings: CellTiter-Glo ATP luminescence;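 also: compound exposure lasted 48 hours before the viability readout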
[5] = viability loss in pontine glioma line – cell-based, SU-DIPG-XXV, MIPE5.0, CellTiter-Glo, qHTS, dose response (AID 1347065; cut-off not given, nearly all actives have AC50 up to about 26 µM;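 also: cells exposed to compound for 48 hours before ATP readout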); settings: CellTiter-Glo ATP luminescence
[6] = JHH-DIPG-1 glioma cell viability, MIPE5.0 library, CellTiter-Glo luminescence, qHTS (AID 1347067; cut-off not given, nearly all actives have AC50 up to about 26 µM;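 also: cells exposed to compound for 48 hours before readout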); settings: JHH-DIPG-1 glioma viability, CellTiter-Glo ATP luminescence
[7] = viability loss with induced miR-34 in A549 – imaging, A549 dox-inducible miR-34, nuclei and caspase counts, primary screen (AID 1347080;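 active = compounds whose cell count with miR-34 switched on is under 0.7 times the count with it off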); settings: A549 miR-34 inducible, Hoechst nuclei count, 48 h
[8] = MELAS cybrid and Rieske KO viability enhancers – cell-based, MELAS cybrids, Rieske KO mouse fibroblasts, CellTiter-Glo, primary screen (AID 1508586;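 active = mean z-score across replicates of 1.96 or higher in either the MELAS or the Rieske mutant cell line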;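 also: z relative to plate mean and SD of compound and empty wells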); settings: low glucose
[9] = viability loss in pontine glioma line – cell-based, SU-DIPG-XIII, MIPE5.0, CellTiter-Glo, qHTS, dose response (AID 1347064; cut-off not given, nearly all actives have AC50 up to about 23 µM;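 as to AC50: cells exposed to compound for 48 hours before the viability read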); settings: CellTiter-Glo ATP luminescence
[10] = growth inhibition of DIPG cells – cell-based, MIPE5.0 library, qHTS (AID 1347068; cut-off not given, nearly all actives have IC50 up to about 30 µM;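 as to IC50: cells exposed to compound for 48 hours before viability readout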); settings: SU-DIPG-XXV viability
[11] = compounds altering HSF1 focus formation in cells – imaging, Selleck Cancer Library (AID 1347162; in the data active = plate-normalised HSF1 focus index below about 0.46); settings: human cells, HSF1 nuclear foci imaging, at 10 µM; SSMD: measured here: HSF1 foci SSMD mean; cell count: measured here: cell number; plate-normalised HSF1 focus index: stronger effect = lower value

C/C=C(/C)C(=O)O[C@H]1C(C)=C[C@]23C(=O)[C@@H](C=C(CO)[C@@H](O)[C@]12O)[C@H]1[C@@H](C[C@H]3C)C1(C)C
active: AC50 [2] 20.9 µM
inactive: outcome [1]

COc1ccc(Cn2ccc3ccc(C(=O)NO)cc32)cc1
6690: cell count ([7]; measured here: total cells without miR-34 induction)
0.636: z-score ([8]; Rieske KO mouse fibroblast survival, CellTiter-Glo 72 h)
5300: cell count ([7]; measured here: total cells with miR-34 induction, stronger effect = lower value)
inactive: outcome [3] | outcome [4] | outcome [5] | outcome [2] | outcome [6] | fold change ([7]; stronger effect = lower value, cell number ratio, induced over uninduced) 0.793 | z-score ([8]; MELAS cybrid survival, CellTiter-Glo 48 h, stronger effect = higher value) -0.343
0.954: fold change ([7]; measured here: relative caspase fold change +Dox/-Dox)

C=CC(=O)Nc1cc(NC(=O)c2ccc(C)c(NC(=O)c3ccno3)c2)cc(C(F)(F)F)c1
active: AC50 [3] 16.6 µM | AC50 [4] 18.7 µM | AC50 [2] 16.6 µM

Cc1cn2cc(C(=O)N(C)CCO)cc(N[C@@H]3CCOc4cccc(C)c43)c2n1
inactive: outcome [3] | outcome [4] | outcome [9] | outcome [2] | outcome [6] | outcome [10]

Cc1cc(Nc2cc(NC(=O)c3c(Cl)cccc3Cl)ccn2)nc(N)n1
active: AC50 [3] 18.7 µM | AC50 [4] 18.7 µM | AC50 [9] 8.33 µM | AC50 [5] 9.34 µM | AC50 [6] 9.34 µM | IC50 [10] 18.6 µM

NC(CO)(CO)CCc1ccc(Sc2cccc(OCc3ccccc3)c2)cc1Cl
active: AC50 [3] 11.8 µM | AC50 [4] 11.8 µM | AC50 [9] 8.33 µM | AC50 [5] 9.34 µM | AC50 [2] 18.7 µM | AC50 [6] 9.34 µM

CCCCCCCc1ccc(CCc2cccc(O)c2C(=O)O)cc1
inactive: outcome [3] | outcome [4] | outcome [5] | outcome [6] | outcome [10] | plate-normalised HSF1 focus index [11] 1.06
0.921: SSMD [11]
6030: cell count [11]

From PubChem BioAssay
